Results taken from PubChem BioAssay (NCI).
About 83,000 compounds went through this panel and 20% of them were active in at least one assay; those are over-represented in the sample as a whole.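 Treatment: one concentration, 48 hours, 96-well format. Scoring: percent growth, with anything below 10 considered active.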 Values without a mark were called inactive. Calls of active or inactive are those of the source.

Each compound was assayed on HL-60(TB) leukemia (assay: NCI-60 one-dose screen, 48 h (100 = growth as untreated, 0 = no growth, -100 = all killed)). Conditions: 10 µM unless noted.

`COc1ccc2nc3cc(Cl)ccc3c(NCCN)c2c1` was tested, and the growth was -51.5% (active).
With `COc1cnc2c(c1)C(=O)c1c-2n(CCCn2ccnc2)c(=O)c2cc(F)ccc12` the growth was -44.5% (active).
`C=C[C@@H]1C[C@H](O)Cc2c(C)cc(C)cc2N1` was tested, and the growth was -16.4% (active).
`C=CCO[C@H]1CO[C@H]2[C@@H]1OC[C@@H]2Oc1ccc(Nc2ccnc(Nc3ccc(O[C@H]4CO[C@H]5[C@@H]4OC[C@@H]5OCC=C)c(Cl)c3)n2)cc1Cl` was tested, and the growth was -51.4% (active).
`O=C1C(=O)c2cccnc2-c2ncccc21` was tested, and the growth was -21% (active).
For `CCN1CCC[C@H]1c1cc(O)c2c(c1OC)C[C@H]1C[C@H]3[C@H](N)C(=O)C(C(N)=O)=C(O)[C@@]3(O)C(=O)C1=C2O`, the growth was -49.2% (active).
`c1cc(C2CCCCC2)ccc1-c1cnc2nonc2n1` was tested, and the growth was -27.3% (active).

First: NS(=O)(=O)c1ccc(-n2nc(C(=O)N/N=C\c3ccc(F)cc3)cc2-c2ccc(Br)cc2)cc1
Second: O=S(=O)(Nc1ccc(-n2cnc3cc(-c4ccc(O)cc4)ccc32)cc1)c1ccccc1
The growth of the first is lower: 71% for the first, 79% for the second.

Compared with `COc1ccc(-c2nc3c(c(-c4ccc(Cl)cc4)nn3-c3ccccc3)c(-c3ccc(O)cc3)c2C#N)cc1`, `COc1ccc(N=c2nc3sc4cc(Cl)ccc4n3c(N)c2C#N)cc1` is higher in growth: 22.7% for the first, 119% for the second.

Going from `Cc1cc(Nc2nc(-c3ccncc3)nc3ccccc23)n[nH]1` to `Nc1nc(-c2ccccc2Br)nn1-c1nc2ccccc2s1`, the growth rises from 49.1% to 99.3%.

Going from `COCCCN1CC(O)=C(c2nc(-c3ccc(C)cc3)cs2)C1=N` to `CCOc1ccc2nc(C)cc(Nc3ccc(Br)cc3)c2c1`, the growth rises from 84.9% to 107%.

Compared with `CCOC(=O)C/C(C)=N\NC(=O)c1ccncc1`, `N#C/C(C(=O)c1ccccc1)=C1/C(=O)Nc2ccc(Br)cc21` is higher in growth: 99.4% for the first, 146% for the second.

Going from `CCC(O)C(C)(C)C` (stereo not given) to `Oc1c(Cl)cc(Cl)cc1CNc1nccnn1`, the growth rises from 114% to 115%.

Compared with `C#CCOc1ccc2nc(CCl)c(Cl)c(Nc3cccc(C(F)(F)F)c3)c2c1`, `CN(C)c1ncc(C#Cc2c(F)cccc2F)c2ccccc12` is higher in growth: 56.1% for the first, 59.9% for the second.

Compared with `Nc1ccc(CCCCc2ccccc2)c(Cl)c1`, `N#C/C(=C\c1ccc(-c2ccccc2F)o1)c1nc(-c2ccco2)cs1` is higher in growth: 78.7% for the first, 91.2% for the second.

Going from `CC1(C)CC[C@]2(c3nnc(-c4ccncc4)o3)CC[C@]3(C)C(=CC[C@@H]4[C@@]5(C)CCC(=O)C(C)(C)[C@@H]5CC[C@]43C)[C@@H]2C1` to `COc1cccc2cc(-c3cc4ccccc4[nH]3)/c(=N/C(=S)Nc3ccc(C)cc3)oc12`, the growth rises from 30.7% to 98.1%.
